Source: PubChem (several laboratories)
Hits are enriched below; roughly 1.9% of the tested compounds scored in any of these assays.
IEC-6 cytotox: kills IEC-6 intestinal cells in KLF5 counter-screen. inhibition, % at 5 µM. IEC-6 cytotoxicity, luminescence viability. 290,000 tested, 0.78% active; in the data active = inhibition above about 22%
KLF5 inh: suppresses KLF5 promoter-driven expression; DLD-1 KLF5 promoter-luciferase reporter, luminescence; inhibition, % at 5 µM; 290,000 tested, 0.23% active; AID 1700;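 active = inhibition above a per-plate limit of that plate's mean compound inhibition plus 3 SD, cut at about 60% in these data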;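 also: higher means less KLF5 promoter-driven luciferase light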
BaF3 tox: counter-screen for JAK2V617F inhibitors: parental Ba/F3 viability inhibitors | CellTiter-Glo ATP luminescence | inhibition, % at 5.6 µM | 220,000 tested, 1.1% active | AID 1486;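 active = inhibition above a per-campaign cutoff, the mean inhibition of all tested compounds plus 3 SD, cut at about 27% in these data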
Ba/F3 V617F tox: loss of viability in JAK2V617F-driven Ba/F3 cells; 220,000 tested, 1.1% active; AID 1446; Ba/F3 EpoR-JAK2V617F viability, ATP luminescence; inhibition, % at 5.6 µM;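 active = inhibition above the campaign mean plus 3 SD over all tested compounds, cut at about 24% in these data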;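 also: cytokine-independent growth of Ba/F3 cells driven by EpoR plus mutant JAK2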
APP 5UTR inh: APP translation inhibition; 190,000 tested, 0.82% active; SH-SY5Y APP 5'UTR-luciferase reporter, luminescence; inhibition, % at 2 µM;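 active = inhibition above a set limit, derived from the sample mean plus 3 SD, cut at about 45% in these data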
Of the large screens only hits and unclear results are named; the others gave an inactive call; ! = a repeat was not active.

COc1ccc(/C=C/S(=O)(=O)NCc2ccccc2)cc1OC	none
Cc1[nH]c2ccccc2c1C(=O)C(=O)NC1CC1	none (no result: BaF3 tox, Ba/F3 V617F tox, APP 5UTR inh)
Cc1sc(N/N=C/c2cc([N+](=O)[O-])ccc2O)nc1-c1ccccc1	APP 5UTR inh 50
CC(C)c1ccc(C(C(=O)NC2CCCC2)N(C(=O)c2csnn2)C2CC2)cc1 (stereo unspecified)	none (no result: BaF3 tox, Ba/F3 V617F tox, APP 5UTR inh)
COc1cccc2c1OC1(C)CC2NC(=O)N1c1cccc(C(=O)N2CCN(c3ccccc3)CC2)c1 (stereo unspecified)	none
Cc1c(NC(=O)CSc2nnc3c4ccccc4n(CCc4ccccc4)c3n2)c(=O)n(-c2ccccc2)n1C	IEC-6 cytotox 60
CC(C)NC(=O)Cn1c(SCC(=O)N2c3ccccc3CC2C)nc2ccccc21 (stereo unspecified)	BaF3 tox 95
CC1=Nc2ccccc2/C1=C/c1nc(-c2ccc(C)s2)oc1O	none
CC[C@H](C)C(=O)O[C@H]1CCC=C2C=C[C@H](C)[C@H](CC[C@@H]3C[C@@H](O)CC(=O)O3)[C@H]21	BaF3 tox 27!, Ba/F3 V617F tox 62
CCN(CC)CCCN=Cc1c(O)n(-c2ccccc2C)c(=O)c2ccccc12	none (no result: APP 5UTR inh)
O=C(c1ccc(CNS(=O)(=O)c2ccc(Br)cc2)cc1)N1CCCCCC1	none (no result: BaF3 tox, Ba/F3 V617F tox, APP 5UTR inh)
Cc1ccc(CNC(=O)CSc2nc3[nH]ncc3c(=O)[nH]2)cc1	none
Cc1ccc(C(=O)NC(=O)CSc2ncccc2C(=O)O)cc1	none
Cc1ccc(NC(=S)/N=C(\N)Nc2nc(C)c3cc(C)ccc3n2)c(C)c1	BaF3 tox 51.2, Ba/F3 V617F tox 42.2
CCCC12CN3CC(C)(CN(C1)C3c1ccc(OC)cc1)C2=O (stereo unspecified)	BaF3 tox 94
COc1ccc(/C=C2\CCOC2=O)cc1	none
COc1ccc2[nH]c3c(NCCC4=CCCCC4)ncnc3c2c1	BaF3 tox 75, Ba/F3 V617F tox 64
Clc1ccc(-c2c[n+](Cc3ccc(Br)cc3)c3n2CCCCC3)cc1	BaF3 tox 69.1, Ba/F3 V617F tox 61.9 (no result: APP 5UTR inh)
Cc1noc(C)c1-c1nc(CS(=O)(=O)c2ccccc2)no1	none (no result: APP 5UTR inh)
COc1ccc(OC)c(/C=N/NC(=O)c2cc3c(OC)cccc3[nH]2)c1	none (no result: APP 5UTR inh)
Cc1ccc(-c2c[n+]3c(n2-c2ccccc2)SCC3)cc1	BaF3 tox 64, Ba/F3 V617F tox 79 (no result: APP 5UTR inh)
COC(=O)c1ccccc1NC(=O)CSc1nc(-c2ccco2)cc(C(F)(F)F)n1	APP 5UTR inh 73.2
Cc1ccc(C(=O)N/N=C\C=C\c2ccc(Br)cc2)cn1	none
CC1(C)CC(Nc2ccc(Nc3ccccc3)cc2)CC(C)(C)N1	BaF3 tox 29, Ba/F3 V617F tox 77 (no result: APP 5UTR inh)
COc1ccccc1OCC(=O)Nc1c2c(nn1-c1ccccc1)CS(=O)(=O)C2	none (no result: BaF3 tox, Ba/F3 V617F tox, APP 5UTR inh)
Cc1c(NC(=S)/C=C2\N(C)c3ccccc3C2(C)C)c(=O)n(-c2ccccc2)n1C	BaF3 tox 50
C=CCCCCCCCCC(=O)Nc1ncccn1	none (no result: APP 5UTR inh)
CN(C)c1ccnc(Nc2ccc(O)cc2)c1C#N	none
C/C(=N\NC(=S)Nc1ccc(F)cc1)C1CC1	BaF3 tox 91.9
CCN(CC)CCNc1cc(C)nc2c1C(=O)C(=O)C=C2N1CCCCC1	APP 5UTR inh 67
CCCOC(c1ccccc1)(c1ccc(C(F)(F)F)cc1)C(Oc1nc(C)cc(C)n1)C(=O)O (stereo unspecified)	KLF5 inh 70 (no result: BaF3 tox, Ba/F3 V617F tox, APP 5UTR inh)
CC12CN(NC(=O)c3ccccc3F)C3(C#N)CC1CCC23C (stereo unspecified)	BaF3 tox 90
Cc1ccc(-c2cc3cccc[n+]3cc2-c2ccc(C)cc2)cc1	IEC-6 cytotox 28, BaF3 tox 79, Ba/F3 V617F tox 96
Cn1c(=O)c2c(O)c(C=NCc3ccccc3)c(=O)n(C)c2n(C)c1=O	none (no result: APP 5UTR inh)
O=C(C[n+]1ccc(-c2nnc3n2CCCCC3)cc1)c1ccc(Cl)cc1	none (no result: APP 5UTR inh)
CC(C)NC(=O)Cn1c(SCC(=O)N2CCCCCC2)nc2ccccc21	none
CCC1CCCCN1CCCNC(=O)CNC(=O)c1nn(-c2ccc(OC)c(Cl)c2)c(=O)c2ccccc12 (stereo unspecified)	none (no result: BaF3 tox, Ba/F3 V617F tox, APP 5UTR inh)
S=c1[nH]nc(-c2ccc(Cl)cc2)n1/N=C/c1ccco1	none (no result: APP 5UTR inh)
O/N=C/c1cccc[n+]1CCCCCC[n+]1ccccc1/C=N/O	none (no result: BaF3 tox, Ba/F3 V617F tox, APP 5UTR inh)
CC1=C(C(=O)Nc2cccc(F)c2)C(c2ccsc2)C2=C(CC(C)(C)CC2=O)N1 (stereo unspecified)	IEC-6 cytotox 67, BaF3 tox 49, Ba/F3 V617F tox 81, APP 5UTR inh 60
COc1cccc(C(=O)Oc2c(Br)cc(Br)cc2/C=N/NC(=O)c2cc(C)[nH]n2)c1	IEC-6 cytotox 41, APP 5UTR inh 45
N#Cc1c(NC(=O)c2cccnc2)sc2c1CCC2	BaF3 tox 42, Ba/F3 V617F tox 41
Cc1cccc(-n2c(CCc3ccccc3)nnc2SCC(=O)c2ccccc2)c1	none
CSCCC(NS(=O)(=O)c1cccs1)C(=O)NCc1cccs1 (stereo unspecified)	APP 5UTR inh 47
COc1ccc(-n2nnnc2SCC(=O)NCCc2ccccc2)cc1OC	none
